Assay results reported in PubChem BioAssay (NCI).
About 83,000 compounds went through this panel and 20% of them were active in at least one assay; those are over-represented in the sample as a whole.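 Assay: single dose, 48 h. Readout: percent growth (0 = no net growth; negative = cell death). Active: <10.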 Calls of active or inactive are those of the source.

How the values were obtained:
Assay in all cases: NCI-60 one-dose screen, 48 h (100 = growth as untreated, 0 = no growth, -100 = all killed)
Details in all cases: 10 µM unless noted
SK-MEL-2 melanoma = test system: SK-MEL-2 melanoma
EKVX NSCLC = test system: EKVX NSCLC
SN12C renal = test system: SN12C renal
UO-31 renal = test system: UO-31 renal
TK-10 renal = test system: TK-10 renal
ACHN renal = test system: ACHN renal
CAKI-1 renal = test system: CAKI-1 renal
A498 renal = test system: A498 renal
CCRF-CEM leukemia = test system: CCRF-CEM leukemia
MOLT-4 leukemia = test system: MOLT-4 leukemia

Measured: growth

CCN1C(=O)N(CC)C2C1NN=c1s/c(=C\c3cnc(C)n3C)c(=O)n12 (stereo not given)
inactive: SK-MEL-2 melanoma 39.2% | EKVX NSCLC 49.7% | SN12C renal 33.4% | UO-31 renal 40.9% | TK-10 renal 51.5% | ACHN renal 34.3% | CAKI-1 renal 26% | MOLT-4 leukemia 35%
active: A498 renal -9.65% | CCRF-CEM leukemia 9.03%

Cc1ccc(-c2nc(N3CCNCC3)c3oc(-c4ccc(C)cc4)nc3n2)cc1
inactive: SK-MEL-2 melanoma 99.2% | EKVX NSCLC 120% | SN12C renal 50.9% | UO-31 renal 64.6% | ACHN renal 50.7% | CAKI-1 renal 101% | A498 renal 94.8%
active: TK-10 renal -30.4% | CCRF-CEM leukemia -72.2% | MOLT-4 leukemia -72.6%

C=CCC(CCCC)(C(=O)OCC)C(=O)OCC
inactive: SK-MEL-2 melanoma 100% | EKVX NSCLC 114% | SN12C renal 110% | UO-31 renal 85.3% | TK-10 renal 104% | ACHN renal 102% | CAKI-1 renal 96.7% | A498 renal 111% | CCRF-CEM leukemia 93.2% | MOLT-4 leukemia 108%

O=C(CCCCCCN1CC(=O)N2[C@H](c3ccc(Br)cc3)c3[nH]c4ccccc4c3C[C@@H]2C1=O)NO
active: MOLT-4 leukemia 5.86%
inactive: SK-MEL-2 melanoma 60.3% | EKVX NSCLC 56.7% | SN12C renal 56.6% | UO-31 renal 58.8% | TK-10 renal 40.6% | ACHN renal 72.3% | CAKI-1 renal 51.5% | A498 renal 67.4% | CCRF-CEM leukemia 21%

Cc1ccc(S(=O)(=O)c2nc(-c3ccccc3)oc2Sc2nc3ccccc3s2)cc1
inactive: SK-MEL-2 melanoma 88.6% | EKVX NSCLC 97.1% | SN12C renal 61.4% | UO-31 renal 64.3% | TK-10 renal 111% | ACHN renal 96.8% | CAKI-1 renal 91.5% | A498 renal 80.4% | CCRF-CEM leukemia 23.6% | MOLT-4 leukemia 12.3%

C=C1CC[C@@H]2C(C)(C)[C@@H](O)CC[C@@]2(C)[C@@H]1COc1ccc2ccc(=O)oc2c1
inactive: SK-MEL-2 melanoma 88.3% | EKVX NSCLC 60.3% | SN12C renal 74.9% | UO-31 renal 52.6% | TK-10 renal 95% | ACHN renal 80.1% | CAKI-1 renal 73.5% | A498 renal 68.9% | CCRF-CEM leukemia 60.8% | MOLT-4 leukemia 47.4%

CC1CCN(C(=O)CCCl)c2ccccc21 (stereo not given)
inactive: SK-MEL-2 melanoma 109% | EKVX NSCLC 144% | SN12C renal 99.7% | UO-31 renal 75.8% | TK-10 renal 95.7% | ACHN renal 117% | CAKI-1 renal 119% | A498 renal 95.8% | CCRF-CEM leukemia 104% | MOLT-4 leukemia 118%

CCN1C(=O)N(CC)C2C1NN=c1s/c(=C3\C(=O)N(CC(C)C)c4ccccc43)c(=O)n12 (stereo not given)
inactive: SK-MEL-2 melanoma 56% | EKVX NSCLC 53.7% | SN12C renal 27.5% | UO-31 renal 32.1% | TK-10 renal 70.2% | ACHN renal 31% | CAKI-1 renal 31.6% | CCRF-CEM leukemia 11.6% | MOLT-4 leukemia 19.6%
active: A498 renal 9.64%

CC1(C)CC[C@]23CC[C@]4(C)[C@H](CC[C@@H]5[C@@]6(C)C/C(=C/c7ccncc7)C(=O)C(C)(C)[C@@H]6CC[C@]54C)[C@H]2[C@H]1OC3
active: A498 renal -3.63%
inactive: SK-MEL-2 melanoma 80.9% | EKVX NSCLC 92.3% | SN12C renal 76.7% | UO-31 renal 57.1% | TK-10 renal 97% | ACHN renal 91% | CAKI-1 renal 66.4% | CCRF-CEM leukemia 44.3% | MOLT-4 leukemia 50.4%

CC1(C)CC2=C3C=C[C@@H]4[C@@]5(C)CCC(=O)C(C)(C)[C@@H]5CC[C@@]4(C)[C@]3(C)CC[C@@]2(C(=O)O)C[C@H]1O
active: SK-MEL-2 melanoma 9.89% | ACHN renal 8.49%
inactive: EKVX NSCLC 34.9% | SN12C renal 21.8% | UO-31 renal 17.1% | TK-10 renal 16.9% | CAKI-1 renal 22.9% | A498 renal 34.9% | CCRF-CEM leukemia 13.3% | MOLT-4 leukemia 19.5%

CN(C)CCCNC(=O)c1cncnc1Nc1ccc(OCc2cccc(F)c2)c(Cl)c1
inactive: EKVX NSCLC 62.8% | SN12C renal 28.7%
active: SK-MEL-2 melanoma -35.7% | UO-31 renal -4.99% | TK-10 renal -71.7% | ACHN renal -36.8% | CAKI-1 renal -19.3% | A498 renal -8.81% | CCRF-CEM leukemia -34.2% | MOLT-4 leukemia -40.9%

O=C(O)[C@@H](Cc1ccc2ccccc2c1)NC(=O)n1c2ccccc2c2ccccc21
active: A498 renal 9.24%
inactive: SK-MEL-2 melanoma 33.3% | EKVX NSCLC 47.9% | SN12C renal 34.1% | UO-31 renal 38.9% | TK-10 renal 58.1% | ACHN renal 48.8% | CAKI-1 renal 30.5% | CCRF-CEM leukemia 13% | MOLT-4 leukemia 24.5%

CCN(CC)CCN1C(=O)c2cccc3c(/C=C/CN4C(=O)c5cccc6cccc(c56)C4=O)ccc(c23)C1=O
inactive: SK-MEL-2 melanoma 108% | EKVX NSCLC 106% | SN12C renal 96.1% | UO-31 renal 82% | TK-10 renal 129% | ACHN renal 96.8% | CAKI-1 renal 89% | A498 renal 77.7% | CCRF-CEM leukemia 25.4% | MOLT-4 leukemia 62.8%

O=C(Cc1cccc(OC(F)(F)F)c1)Nc1ccc(CCCCc2nnc(NC(=O)Cc3ccccn3)s2)nn1
inactive: SK-MEL-2 melanoma 116% | EKVX NSCLC 73.8% | SN12C renal 68.5% | UO-31 renal 45.1% | TK-10 renal 65% | ACHN renal 70% | CAKI-1 renal 70.4% | A498 renal 20.6% | CCRF-CEM leukemia 43% | MOLT-4 leukemia 43.8%

N#Cc1nc(-c2ccccc2)oc1S(=O)(=O)N1CCN(c2ccc(F)cc2)CC1
active: CCRF-CEM leukemia -31% | MOLT-4 leukemia -15.7%
inactive: SK-MEL-2 melanoma 95.2% | EKVX NSCLC 118% | SN12C renal 79.4% | UO-31 renal 80.3% | TK-10 renal 44.1% | ACHN renal 53.8% | CAKI-1 renal 62.2% | A498 renal 110%

O=P(O)(O)OCC1OC(n2cnc3c(NCc4ccco4)ncnc32)C(O)C1O (stereo not given)
inactive: SK-MEL-2 melanoma 89.2% | EKVX NSCLC 48.6% | SN12C renal 12.1% | TK-10 renal 60.9% | MOLT-4 leukemia 16%
active: UO-31 renal -6.51% | ACHN renal 4.1% | CAKI-1 renal -42.3% | A498 renal 7.68% | CCRF-CEM leukemia -31.5%

COC(=O)c1c2c(n3ccccc13)C(=O)c1ccccc1C2=O
inactive: SK-MEL-2 melanoma 75.3% | EKVX NSCLC 70.9% | SN12C renal 53.2% | UO-31 renal 35% | TK-10 renal 80.7% | ACHN renal 38.6% | CAKI-1 renal 56% | A498 renal 67.1% | CCRF-CEM leukemia 59.1% | MOLT-4 leukemia 35.5%
